Test results published in PubChem BioAssay (NCI).
Compounds without any hit were thinned out: in the full panel of roughly 83,000, 20% have a hit.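 Negative percent growth values reflect cell death: -40 means 40% of the cells present at the start died, and -100 means all died.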 Unmarked numbers belong to inactive results. Activity calls are given as the source filed them. How the source made its calls: active means growth percent below 10; inactive means the rest.

What was measured:
Test in all cases: NCI-60 one-dose screen, 48 h (100 = growth as untreated, 0 = no growth, -100 = all killed)
Conditions in all cases: 10 µM unless noted
SK-MEL-2 melanoma = tested on: SK-MEL-2 melanoma
EKVX NSCLC = tested on: EKVX NSCLC
SN12C renal = tested on: SN12C renal
UO-31 renal = tested on: UO-31 renal
TK-10 renal = tested on: TK-10 renal
ACHN renal = tested on: ACHN renal
A498 renal = tested on: A498 renal
CCRF-CEM leukemia = tested on: CCRF-CEM leukemia
MOLT-4 leukemia = tested on: MOLT-4 leukemia
SR leukemia = tested on: SR leukemia
RPMI-8226 leukemia = tested on: RPMI-8226 leukemia
OVCAR-8 ovarian = tested on: OVCAR-8 ovarian
OVCAR-4 ovarian = tested on: OVCAR-4 ovarian
SK-OV-3 ovarian = tested on: SK-OV-3 ovarian
IGROV1 ovarian = tested on: IGROV1 ovarian
OVCAR-3 ovarian = tested on: OVCAR-3 ovarian
NCI/ADR-RES ovarian = tested on: NCI/ADR-RES ovarian
CAKI-1 renal = tested on: CAKI-1 renal
OVCAR-5 ovarian = tested on: OVCAR-5 ovarian
HS 578T breast = tested on: HS 578T breast

SMILES	growth (SK-MEL-2 melanoma)	growth (EKVX NSCLC)	growth (SN12C renal)	growth (UO-31 renal)	growth (TK-10 renal)	growth (ACHN renal)	growth (A498 renal)	growth (CCRF-CEM leukemia)	growth (MOLT-4 leukemia)	growth (SR leukemia)	growth (RPMI-8226 leukemia)	growth (OVCAR-8 ovarian)	growth (OVCAR-4 ovarian)	growth (SK-OV-3 ovarian)	growth (IGROV1 ovarian)	growth (OVCAR-3 ovarian)	growth (NCI/ADR-RES ovarian)	growth (CAKI-1 renal)	growth (OVCAR-5 ovarian)	growth (HS 578T breast)
COc1c(CNC(=O)CCl)cc2[nH]c(C)cc2c1CNC(=O)CCl	54.9%	65.1%	53.7%	60.7%	74.1%	37.3%	84.4%	25.6%	51%	34.9%	58.5%	53%	45.3%	70.3%	33.8%	30.9%	118%			
N=C(N)c1nn(C2OC(CO)C(O)C2O)c2nc[nH]c(=O)c12 (stereo unspecified)	-23% (active)	-0.273% (active)	6.98% (active)		-9.5% (active)	-5.7% (active)	15.4%	-0.754% (active)	-11.9% (active)		-19% (active)	7.8% (active)	-6.89% (active)	-15.7% (active)	21.8%	-51.9% (active)	-10.4% (active)	1.5% (active)	30.2%	-19.4% (active)
CC1(C)CC(=O)C=C(N)C1	98.4%	60.3%	99.3%		99.2%	107%	85.1%	124%	59.5%	108%	178%	97.1%	91.7%	145%	101%	106%	83.4%	85.1%	89.3%	77.9%
Cc1cc2c3ccc(C)[n+](C)c3ccc2n1C	92.4%	20%	22.4%		65.6%	79.4%		36.7%	25.2%	15.4%	21.2%	30.3%	62.6%	35.9%	54.7%	47%	88.3%	58.1%	68.2%	38.6%
CC(=O)CSc1ncnc2nc[nH]c12	95%	95.4%	96.9%		88.8%	93%	66.1%	89.3%	87.4%	87.8%	76.6%	99.2%	66.9%			91.5%	101%	80.9%	95.8%	
CCC(=O)C1C(=O)c2ccccc2C1=O	102%	82.6%	109%	68.8%	114%	115%	114%	107%	136%		115%	99.8%	102%	116%		104%	106%		103%	135%
Cc1cc(C)cc(OCC(=O)O)c1	91.4%	101%	99.1%	86.9%	97.8%	98.6%	105%	132%	124%		108%	100%	113%	101%		124%	105%		94.6%	105%
COC1OC(COC(C)=O)C(OC(C)=O)C(OC(C)=O)C1OC(C)=O (stereo unspecified)	101%	93%	101%	99.3%	104%			95.9%	96.3%	95.5%	96.4%	97.9%		101%	118%	96%	95.2%		93%	101%
CC(=O)OCC1CCC(COC(C)=O)CC1 (stereo unspecified)	89.8%	94.3%	110%	91.9%	89.1%		109%	115%	93.1%			106%	111%	87.9%	105%	102%	99.2%		106%	106%
N#Cc1ccc2nc[nH]c2c1	102%	104%	110%		108%	-68.5% (active)	98.7%	115%		106%		104%	109%	109%	115%	102%	110%	95%	108%	100%
